This note sets out measurements from PubChem BioAssay AID1508600 (Functional Genomics Laboratory (NCATS/FGL), 2020).

Among all 53,000 sequences or so, about 3,700 (7%) were called active.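 The calls were made as follows: active = gene knockdowns whose robust z-score for IL-1 alpha signal is at least 2 or at most -2, so actives lie on both sides; inactive = the rest.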 The full list was thinned out, with actives kept by preference.

The nature of this assay: Components of the Cytosolic LPS Sensing Pathway: Gene Identification via Genome-wide siRNA Screen.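 Also: robust z of the log signal after scaling to non-targeting control siRNA wells of the plate.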 The following applies: RAW264.7 macrophages, IL-1a HTRF, actives lie on both sides, screened at 100 nM (by protocol), cells primed 5 h with Pam3CSK4 first. The procedure, abridged: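 Knockdown: 100 nM siRNA, 48h, RAW264.7. Stimulation: Pam3CSK4 5 h, then LipidA via TransIT-TKO 24 h. Output: supernatant IL-1a HTRF, negative-control-normalized, log robust z-score; viability by CellTiter-Glo.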
Background: In TR-FRET formats the signal depends on donor and acceptor labels being close together.
In the case of GCAUACCUAGACUGAAAACTT against Rilpl2, the z-score was -0.477 (inactive).

In the case of GGAUGUUGGUACUUUUUGATT against Pwp1, the z-score is -0.254 (inactive). For the sequence CGGAAGGAAGUGCCUAAACTT against Rcc2, the z-score is 0.668 (inactive). With GGUGGUUGGAGUACUCAAGTT against Capza1, the z-score was -2.53 (active).

GGGAAACUCUGCAUGAGUATT against Tenm1: the z-score was -0.137 (inactive). With GGCUCAGUGAGUUUCAGAATT against Snx25 the figure was 3.66 (active); with GGUGAGGUUCAAACAUUCUTT against Sdf2, 0.0627 (inactive). To GGAUCCACAGUCAUUCAGATT against Sike1 belongs 1.13 (inactive); to GGAAGCAGUUCAUGUUAAGTT against Dtx4, 1.12 (inactive). As for CCAUAUCUAUGAUAUGGUUTT against Piezo2, the z-score is -2.18 (active).

On to GCAGAAGUGCUAUUCUUGUTT against Cnbp, for which the z-score is 0.108 (inactive). To GGGAAUGUCUGAAAGUCCCTT against Klhdc10 belongs 0.66 (inactive); to GGGCCUGUACAUCUUCCAATT against Anpep, 0.926 (inactive).

For GGACAAAUGGUAUUGUAGUTT against Coa5, the z-score is -1.72 (inactive).

GGUUAUGAGGCUUAAUAAATT against Atxn7l1: the z-score was 0.965 (inactive). As to CCUCAUGCAGCUCAAUCUATT against Prelp, the z-score was -2.41 (active). As to GGUUGUGAGUGAGAACACUTT against Prss35, the z-score is 0.738 (inactive). Consider AUUGUAGCAGUGAAUUGGATT against Pdia6, for which the z-score was -0.121 (inactive).

In the case of GGAGAACAAGAUCUUACAGTT against Cby2, the z-score is -0.703 (inactive).

GGAAUUGGCAUCCUUAAGCTT against Cops3: the z-score was 2.43 (active). To GCUUAAGCAGUGAUAAUAATT against B230317F23Rik belongs -1.65 (inactive); to GCCAAAUCAUGGGUCUGGUTT against Npas3, 0.969 (inactive).

For the sequence GAGAGGGCAUAAUGGUUUUTT against H3c3, the z-score was 4.58 (active). Consider GCUUAAUCCUUAGUCAGCATT against F2rl2, for which the z-score is -0.591 (inactive). To GGAAAUGUACCUGUUUGUUTT against Dnase1l2 belongs 0.928 (inactive). To GGAUGGACAUCCAAGCAGGTT against Fabp9 belongs -1.97 (inactive); to GGUUGAAACUGCUCUCAAGTT against Prl2a1, 1.77 (inactive). With CAGGAAAUUAGCGAUGUGGTT against Abl2 the figure was 0.206 (inactive). Regarding GGAGUCAACUUGUGAGGGUTT against Lrp8, the z-score is -0.48 (inactive).

As for “GGGUUGUCUUCAUCUACUUTT against Crhr1”, the z-score is 3.47 (active). With GGUGAAGCAAAACGGAGGATT against H2-M10.1 the figure was 0.512 (inactive); with GGUGAUCCAGCUUUCUUGGTT against Tiaf2, -0.351 (inactive); with CUUACGAUACAUAAGAGAATT against Zfp457, 0.364 (inactive).

In the case of GGGACAAAAUUAUUCCUCCTT against Med14, the z-score is -0.977 (inactive).

Regarding GCCCACCGACUUUAUUAACTT against Tfap2d, the z-score was 0.541 (inactive).

As for CCUGAUACUAACAAGGAAATT against Afmid, the z-score is -0.625 (inactive). With GUACCUCUACUAUUCCUUUTT against Krtap5-2 the figure was -0.13 (inactive); with CCUUAUUUUACGGAACUGCTT against Olfr1018, 2.11 (active). For the sequence GGUAGAGAUGUACAUUUGGTT against Chrdl2, the z-score is -1.72 (inactive). Consider GCUGAUGGAGAGUUAUUUGTT against Rcbtb1, for which the z-score was 0.675 (inactive). GGCUUCUGUUUUUAUUUGUTT against Zbtb7c: the z-score was 1.07 (inactive). Regarding CCCUUGGUUAUGGAGAAAGTT against Mcoln2, the z-score was -0.0392 (inactive). With GGUGAGAGGAAGGAAGAGATT against Pcsk7 the figure was 2.54 (active); with GGAUGUACAUUCUACCUAUTT against Bap1, -0.239 (inactive); with GGAAAACCAGAAAGAAUUUTT against Crnkl1, -0.334 (inactive). With GCGAACAGUUGAAUAGAUUTT against Slc25a46 the figure was -0.108 (inactive); with GGUGAUGGAAUACCAAAGGTT against Dnajc28, -0.736 (inactive).

Turning to GGUCAGUUGAGAUGUUUUUTT against Pag1, the z-score is 0.346 (inactive). GACCAGUGACAAGACCAUCTT against Unc45b: the z-score was 0.352 (inactive). As for GCUCCUAAUGGAAAGAACGTT against Pla2g4d, the z-score was 0.0914 (inactive). To GGUAAGUGGAGGUAUUCUUTT against Egln1 belongs 2.28 (active); to GCGUGAACACCUGAGGAUUTT against Rchy1, -0.323 (inactive). With GGCUAUGGACCGAAAGAUUTT against Dgcr6 the figure was -1.42 (inactive). To GGCAGUUAUUUCUAUCUUATT against 1700018F24Rik belongs 0.683 (inactive); to GGAAAGAUUUCGAACAAUCTT against Rab1a, 1.66 (inactive); to GGUGUCCAAUUGCCCUAUCTT against Tnfrsf12a, -1.98 (inactive). On to GCACAGCGGUAAACAAAAUTT against Ywhaz, for which the z-score was -0.00575 (inactive).

With GGAGGAAAAGAGACAGCUCTT against Kank2, the z-score was -2.41 (active). To GCUUUCCUAGACAAUCUAUTT against Arhgap19 belongs 0.0654 (inactive); to GGAAAUAAUGACCAAGUACTT against Grk5, -1.32 (inactive); to UUCAUGUAGGUCUACUAUUTT against Olfr203, -0.104 (inactive). For the sequence GCUAUUGUAGUGGUUACUGTT against Vmn2r57, the z-score was 2.21 (active). To “GUAUGAACCUAACACAUUCTT against Vmn1r188” belongs 0.493 (inactive); to CCCUAAUGAAUGGUCUCAUTT against Tmem74, -0.176 (inactive). To GGAGCUGGAGACUAAAGCUTT against Slc29a2 belongs -0.478 (inactive).

For the sequence GGAUUCUGUGCUUUCCUGGTT against Pomt2, the z-score is -0.77 (inactive). As to GGGAACUGUUCCAUCUUGCTT against Olfr606, the z-score is 0.979 (inactive). Turning to GGAUAAUCAUUCUUGUCACTT against Ptgfr, the z-score is -0.736 (inactive). With GGACUUUGAUGUUGAAUGUTT against Rapgef1 the figure was -0.985 (inactive); with “GGCAUGAAGUUUGAAGCCATT against Cnnm2”, -2.47 (active).

As for GGUCCAAGAAGACAAUGCUTT against Cga, the z-score was -0.102 (inactive).

Turning to GGUUCUGACAGACAAAAUUTT against Luc7l3, the z-score is -0.379 (inactive). With GGAGGUGCUAACCUAACAGTT against Ggh the figure was -1.1 (inactive); with GCACAACUUAUGACUGAAATT against Emc4, 1.66 (inactive); with GGAAAUGUUUCUGUUCAUUTT against Nipsnap3b, 0.295 (inactive). As for CCAGGUUCUCCGAAUCUCUTT against Cpa1, the z-score is -0.854 (inactive). To GCCGGAAGAAACUCAUGCUTT against Mad2l1bp belongs -0.152 (inactive); to GGAGGGAUCUAAGGAACAGTT against Fgf8, 0.263 (inactive); to GGAUACUCUCAGGACGUGATT against Ncbp2, -2 (active). As to GGCGACCACUUUGUCUACATT against Plekhg3, the z-score was 1.1 (inactive). To GGCAACAGUAUUUAUGAAUTT against Sim2 belongs -0.45 (inactive); to “GGAACCUAUUUUUUCGUAUTT against Gen1”, -0.322 (inactive).

For GGGAAGCACAAGGUUUAGUTT against Brca1, the z-score is 0.531 (inactive). Turning to GGAGUUCAUUCUGGAUAUCTT against Matn2, the z-score was 1.24 (inactive).

As to GGCAAGGAUAUAAAUUCACTT against Mak, the z-score was 2.47 (active). For GGCCACUGACCAUGAAGAATT against Gata2, the z-score is -0.289 (inactive).

Turning to GCACACGUCCUAUAAAAAUTT against Rad54b, the z-score is 0.532 (inactive).

Consider GGACAGCUUCAUCAAGCCUTT against Cep89, for which the z-score is -0.628 (inactive).

As to GCCGACAACACAAAAUUAUTT against Vps26b, the z-score is 0.4 (inactive). To GGGCUACUACAAUGAGUACTT against Phospho1 belongs 0.412 (inactive); to GCUUAGCUGUUAUGUUUUUTT against Atp6ap1, 1.81 (inactive).

For GGGAGGAGAGUGAUUGAGATT against A730013G03Rik, the z-score was 0.682 (inactive). With GGAUAAAGGAAUCUGAUCUTT against Unc80, the z-score was -2.58 (active). For GCAAUUUCUGUGUGAAGAATT against Ahcyl1, the z-score was -0.705 (inactive). To CGAGAGUGGGUGGGUUGAATT against Zfp950 belongs 0.628 (inactive). With GGAUGAAAGUCCAACCACATT against Tulp2 the figure was -0.17 (inactive). To CCAGCCGUAUUACAACUACTT against Bpnt1 belongs 2.12 (active); to GCCGCAUUGAGUACAUGGUTT against Ap1m1, 1.9 (inactive). As for GGAUAACCGUAUUAAUUUCTT against Gm2a, the z-score is 0.709 (inactive). With GGCUGCAUGGUACAGAUCUTT against Olfr463 the figure was -2.33 (active); with GGACUAUCUUUAUGAUGUGTT against Ush1c, -0.164 (inactive); with GGUGCUCAAAUCCUCUUGATT against Ctps, -0.0545 (inactive). With GGUGUGUGAACCAUGUGUGTT against Olfr157 the figure was -1.03 (inactive). With GCCUAAGGGAGACUCUUUGTT against Ano7 the figure was -2.02 (active); with GCUUGGCUUCAGCAUAUGCTT against Phox2b, -0.867 (inactive). For the sequence CGGCACCAGUGUUCUAUUGTT against Ddi2, the z-score was 1.91 (inactive). With GGACCGAUUCCACUUCAAUTT against Crygd the figure was 1.46 (inactive). Consider CCAAGCCUUAAUAAGUCAATT against Ccp110, for which the z-score is -2.52 (active).
